Most compounds without a hit are left out; they make up all but 5.1% or so of the library.
S1P4 antagonist: human S1P4 receptor antagonism | O95977 | S1P4-expressing cells, antagonist mode, reporter read-out | inhibition, % at 4.98 µM | 0.26% of 220,000 active; in the data active means inhibition above about 29%;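 further: 0% = wells stimulated with agonist and 100% = vehicle wells without agonist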
Target sequence (O95977 whole entry, looked up): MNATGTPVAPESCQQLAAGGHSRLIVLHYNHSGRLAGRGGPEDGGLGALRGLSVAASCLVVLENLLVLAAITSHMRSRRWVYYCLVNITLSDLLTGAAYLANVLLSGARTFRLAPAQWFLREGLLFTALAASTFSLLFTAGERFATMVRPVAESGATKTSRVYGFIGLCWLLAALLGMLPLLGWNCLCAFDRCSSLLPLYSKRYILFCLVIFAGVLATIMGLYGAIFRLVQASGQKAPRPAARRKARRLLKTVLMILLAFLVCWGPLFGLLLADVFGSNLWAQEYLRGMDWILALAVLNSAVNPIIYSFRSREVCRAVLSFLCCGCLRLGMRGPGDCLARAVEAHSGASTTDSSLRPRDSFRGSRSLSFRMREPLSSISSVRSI
S1P3 antag: S1P3 (human) receptor antagonism; Q99500; CHO S1P3 NFAT-BLA reporter, FRET fluorescence, antagonist mode; inhibition, % at 4.98 µM; 0.27% of 170,000 active; AID 485;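 active means inhibition above the plate cutoff, the mean inhibition of test wells on that plate plus 3 SD, cut at about 28% in these data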;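 further: cells challenged with S1P at its EC80 of 0.8 µM; blue over green emission ratio from cleaved BLA substrate after 4 h stimulation; 0% = S1P-stimulated wells and 100% = unstimulated DMSO-only wells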
ROMK primary: modulates human ROMK potassium channel activity | P48048 | 2% of 130,000 active | B-score at 10 µM | AID 1918 | Tet-inducible ROMK, thallium flux fluorescence; actives lie on both sides;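 active means signal ratio slope over the read window, or its plate-corrected B-score, at least 3 SD from the plate mean, either direction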;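 further: B-score of the F/F0 ratio slope over 7 to 12 s after thallium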
Target sequence (P48048 whole entry, looked up): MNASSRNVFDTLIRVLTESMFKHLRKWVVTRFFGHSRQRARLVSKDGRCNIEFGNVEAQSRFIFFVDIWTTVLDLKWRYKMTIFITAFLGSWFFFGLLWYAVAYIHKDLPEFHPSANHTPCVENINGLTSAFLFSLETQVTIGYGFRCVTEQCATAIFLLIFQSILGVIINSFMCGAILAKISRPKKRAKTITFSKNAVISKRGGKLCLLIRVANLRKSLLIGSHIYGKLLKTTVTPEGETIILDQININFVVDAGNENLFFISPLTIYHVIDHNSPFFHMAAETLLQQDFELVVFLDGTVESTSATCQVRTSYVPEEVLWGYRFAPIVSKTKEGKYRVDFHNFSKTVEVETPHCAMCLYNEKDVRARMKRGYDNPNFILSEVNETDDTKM
RAM inhibit: blocks the yeast RAM network; 1.8% of 190,000 active; AID 868; S. cerevisiae dse1pr::URA3 reporter, 5-FOA growth OD615, 2 d; analog-sensitive cbk1-as2 kinase mutant strain; inhibition, % at 50 µM;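 active means inhibition above a set limit, 3 SD over mean compound inhibition, cut at about 8.4% in these data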;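 further: 0% = DMSO-only wells with no growth and 100% = 10 µM 1-NA-PP1 full growth; inhibition rescues growth on 5-FOA so higher OD means more RAM inhibition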
Cl transport mod: KCC2 (human) Cl- transport modulation | KCC2 cells, thallium flux FluoZin-2 fluorescence | Q9H2X9 | B-score of Tl+ flux slope (higher = more flux/activation; lower = inhibition) at 10 µM | 2.2% of 190,000 active | AID 1456;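 active means thallium flux slope and its plate-corrected score both differing from the plate sample mean at a set confidence after two filtering rounds, in either direction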;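 further: slope of fluorescence scaled to starting intensity during 10 to 20 s after thallium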
S1P4 agonist: human S1P4 receptor agonism. O95977. S1P4-expressing cell line, agonist reporter assay. activation, % at 4.98 µM. 0.35% of 220,000 active. AID 1509; in the data active means activation above about 11%;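 further: 0% = DMSO vehicle and 100% = reference agonist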
ROMK retest: retested hit modulating human ROMK potassium channel; shares compounds with ROMK primary; ROMK thallium flux, fluorescence ratio; hits give low values; normalized thallium flux (F/F0 slope) at 10 µM; 54% of 3,000 active; AID 1917;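 active means Flux at 10 µM at least 3 SD below or above vehicle control mean in one or both replicates; inconclusive means no clear call, values can overlap the other calls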
The depositor's hits bear a star; ? = inconclusive; / = no result shown.

SMILES | S1P4 antagonist | S1P3 antag | ROMK primary | RAM inhibit | Cl transport mod | S1P4 agonist | ROMK retest
O=C(/C=C/c1cccc(Cl)c1)N1CCC(Cc2ccccc2)CC1 | -10.6 | -0.3 | -0.357 | 7.7 | -3.96 | -0.7 | /
N#C/C(=C\c1cccnc1)C(=O)NC1CCCCC1 | -9.8 | 1.5 | -5.27* | 2.0 | 0.64 | -0.4 | 0.036*
COc1ccccc1-c1cc(C(=O)Nc2cccnc2)no1 | 10.7 | -21.1 | 5.13* | -0.2 | -1.53 | -0.1 | 0.0813
c1ccc(-c2nc(NCCCn3ccnc3)c3ccccc3n2)cc1 | 9.8 | -5.2 | -3.63* | 1.7 | 0.335 | -0.9 | 0.0601*
COC(=O)c1ccc(OC(=O)c2ccc(OC)c(OC)c2)c(OC)c1 | 0.2 | / | -3.89* | 2.3 | -0.0935 | -1.0 | 0.0796
Cc1ccc(S(=O)(=O)CCC(=O)OCC(=O)NC(N)=O)cc1 | 7.3 | -10.4 | / | / | -0.0252 | -0.9 | /
Cc1cc(C(=O)CSc2nnc(-c3ccccc3)n2C)c(C)n1C | -11.9 | 5.8 | / | 0.9 | -0.776 | -0.5 | /
CNS(=O)(=O)c1cccc(C(=O)OCC(=O)N(Cc2ccccc2)C(C)(C)C)c1 | -5.4 | 12.1 | -0.103 | 0.1 | 0.142 | -0.4 | /
COc1ccccc1CCNCc1ccc(OC)c(OCc2ccccc2)c1 | -34.7 | / | / | -0.1 | 0.313 | 2.6 | 0.0646*
COc1ccc(OC)c(-c2cc(C(=O)Nc3c(C)nn(Cc4ccc(Cl)cc4)c3C)no2)c1 | 9.1 | 5.9 | -2.59* | 2.4 | / | 2.2 | 0.0647*
CCN(c1ccc(NC(=O)COC(=O)CCC(=O)c2ccc(F)cc2)cc1)C(C)C | -5.5 | / | 0.00346 | 0.5 | -0.0464 | -1.9 | /
Nc1ccc2c(c1)Oc1ccccc1C=C2 | -0.8 | -0.5 | -3.17* | 1.8 | -2.62 | 10.5 | 0.0703
O=S(=O)(Cc1ccc(Cl)cc1)c1ncc(CO)n1Cc1ccccc1 | -8.4 | -10.8 | 0.177 | -1.4 | -0.041 | 0.3 | /
COCCOC(=O)c1c(NC(=O)CN2c3ccccc3CC2C)sc(C(N)=O)c1C (stereo not given) | -22.6 | -6.8 | 2.19* | 3.5 | -1.94 | 1.1 | ?
COc1ccc2nc(C)cc(C(=O)O)c2c1 | -14.1 | -38.5 | / | 1.8 | -2.11 | -1.2 | /
O=C(CSCc1ccc(F)cc1)NCc1ccc(F)cc1 | -7.0 | -15.8 | 2.97* | -0.8 | -1.23 | -4.2 | 0.0788
Cc1cccc(N(C(=O)c2csnn2)C(C(=O)NC(C)(C)C)c2cccnc2)c1 (stereo not given) | -18.1 | 3.2 | 2.18* | 0.8 | 0.69 | 0.3 | 0.0769
O=C(Nc1cccnc1)c1ccc(C(=O)Nc2cccnc2)cc1 | 6.1 | -13.5 | / | -0.5 | 0.494 | -0.1 | /
COc1cc(C(=O)N/N=C/c2cc([N+](=O)[O-])cs2)cc(OC)c1OC | 1.1 | 19.8 | 4.12* | 1.2 | -0.486 | -1.9 | 0.0878
CC(C)N(C(=S)Nc1cc(S(=O)(=O)N2CCOCC2)ccc1Cl)c1ccccc1 | -1.7 | -4.6 | 0.945 | 0.1 | 0.528 | 0.5 | /
O=C(O)c1ccccc1C(=O)Nc1ccc(Oc2cccc3ccccc23)cc1 | -11.8 | 10.4 | 0.348 | 3.6 | -1.71 | -0.5 | /
COc1cccc(C2=NOC(C(=O)NCc3ccco3)C2)c1 (stereo not given) | -18.3 | -8.1 | 5.02* | -0.4 | / | 1.6 | 0.0812
CCOC(=O)c1cc(C#N)c(Oc2ccc(F)cc2)nc1-c1ccccc1 | -16.9 | / | / | 7.9 | / | -0.5 | /
Cc1ccc(-n2c(SCc3ccc(C(=O)O)cc3)nnc2-c2ccncc2)cc1 | -12.4 | -6.2 | / | / | 0.551 | -2.2 | /
Cc1c(NC(=O)C(C)OC(=O)CCc2ccccc2)c(=O)n(-c2ccccc2)n1C (stereo not given) | 8.8 | -9.7 | 0.0361 | 0.3 | -0.00832 | 0.7 | /
SMILES | S1P4 antagonist | S1P3 antag | ROMK primary | RAM inhibit | Cl transport mod | S1P4 agonist | ROMK retest
Cc1cc2c(nc1C)CCCN2C[C@@H](C)O/N=C1/[C@H]2CCn3c(=O)n(-c4ccccc4)c(=O)n3[C@H]2[C@H](O)[C@@H]2O[C@H]12 | -17.8 | -5.1 | 0.132 | -0.1 | 0.297 | 0.8 | /
C/C(=N\OCC(=O)Nc1ccc(F)c(F)c1F)c1cc2ccccc2o1 | -1.0 | -2.5 | 0.697 | 1.9 | -0.501 | 0.7 | /
CN(C)c1cccc(C(=O)Nc2cccc(F)c2)c1 | -3.3 | 6.3 | / | 0.2 | -0.282 | 0.8 | /
Cn1cc(Br)c(-c2cccc(NC(=O)CC(C)(C)CC(=O)O)c2)n1 | 15.8 | -7.7 | / | / | / | -0.2 | /
COc1ccc(/C=C(/NC(=O)c2ccccc2Cl)C(=O)O)cc1 | -17.0 | -3.3 | 0.522 | 1.4 | -0.00227 | -0.1 | /
O=C(CSc1ncn[nH]1)NC12CC3CC(CC(C3)C1)C2 | 2.3 | / | 2.96* | 1.5 | 0.0488 | -0.3 | 0.0745
CCCCCCN(C(=O)CCCCCN1C(=O)NC(c2ccc(-c3ccccc3)cc2)C(C(=O)OCc2ccccc2)=C1C)C(C(=O)NCCCC)c1ccccc1 (stereo not given) | / | / | / | / | -0.721 | / | /
CCOc1ccc2oc(C(=O)NCC(C)(C)CN(C)C)c(C)c2c1 | 3.1 | -22.6 | 0.898 | 2.6 | 0.371 | 1.5 | /
CN1CCN(c2ccccc2NC(=O)c2ccc(-c3cccc([N+](=O)[O-])c3)o2)CC1 | -14.9 | -11.6 | -2.39* | 1.2 | -1.01 | -2.2 | 0.059*
COc1cc(C2C(C#N)=C(N)Oc3cc(N(C)C)ccc32)cc2c1OCO2 (stereo not given) | -14.0 | 41.4 | / | 1.0 | -0.762 | 0.7 | 0.0576*
O=C(O)c1nn(-c2ccccc2-c2n[nH]c(=O)[nH]c2=O)c(=O)[nH]c1=O | 0.5 | -13.2 | / | / | 0.666 | -0.5 | /
CC(=O)NCCn1c(SCc2ccccc2F)nc2ccccc2c1=O | 2.0 | -7.8 | -2.46 | -1.1 | -0.892 | 0.6 | /
CCN(CC)c1ccc(/C=C2/C(=O)ON=C2C)cc1 | 15.3 | -9.5 | -5.66* | 0.8 | -0.753 | 0.7 | 0.0356*
CCN(CC)C(=O)C1CCCN(c2ccc([N+](=O)[O-])cc2/C=N/NC(=O)c2ccc([N+](=O)[O-])cc2)C1 (stereo not given) | -4.2 | / | / | 1.4 | -1.17 | -1.1 | ?
CCOC(=O)c1ccc(N2CCCCC2)c(NS(=O)(=O)c2ccc(C)cc2)c1 | 12.7 | -1.5 | / | / | 1.06 | 0.5 | /
O=C(c1cccc2ccccc12)N1CCN(c2ccc([N+](=O)[O-])c(N3CCOCC3)c2)CC1 | -6.0 | 15.5 | / | 5.9 | -0.297 | 0.3 | 0.075
C/C(=N\NC(=S)NCc1ccccc1)c1ccccc1F | 1.3 | -6.1 | 0.715 | 2.2 | 3.69 | 0.4 | /
Cc1ccc(S(=O)(=O)CCC(=O)OCn2nnc3ccccc3c2=O)cc1 | -9.1 | -12.7 | -0.0746 | 2.0 | -0.224 | -0.2 | /
C#CCOCCOCCOCCNc1nc(N2CCN(C(=O)[C@H]([C@@H](C)O)n3cc(CCCCN)nn3)CC2)nc(N2CCN(C(=O)[C@H](Cc3ccc(O)cc3)n3cc(CCO)nn3)CC2)n1 | -3.0 | -19.6 | 2.01* | -1.4 | -0.565 | 0.8 | 0.0825
COC(=O)c1c(C)nc(C)c2c(=O)oc3ccccc3c12 | -15.7 | -21.3 | / | 2.0 | -0.269 | 1.0 | ?
CC1=NN(c2ccccc2)C(=O)/C1=C\C=C1/N(C)c2ccccc2C1(C)C | -5.1 | 0.7 | / | -0.9 | -2.45 | -2.4 | 0.0799
CC(=O)NN1C(=O)/C(=C\c2ccc(Br)o2)SC1=S | 8.6 | -7.5 | -4.14* | 2.0 | 0.0627 | -2.0 | 0.0551*
